High-throughput results deposited in PubChem BioAssay by National Center for Advancing Translational Sciences (NCATS).
ALOX12 inhib: inhibitors of human 12-lipoxygenase (ALOX12); purified 12-hLO, xylenol orange hydroperoxide absorbance; P18054; 150,000 tested, 0.12% active; Potency, µM (titrated, usually from 57.1 µM), most hits filed as inhibitors; active = well fitted curve in the direction sought with a large enough effect; inconclusive = small, poorly fitted or top-dose-only effect, or another doubt; inactive = no such curve, though single readings can be large; an effect the other way counts as inactive or inconclusive; also: nearly all actives have a fitted effect of over 55% in size
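Hydroperoxide formation by human 12-lipoxygenase from 40 uM arachidonic acid was followed colorimetrically via ferric-xylenol orange complex, using the 573/405 nm absorbance ratio. Enzyme concentration was 150 nM, with 30 min reaction at room temperature.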
HPGD block: blocks human HPGD enzyme activity; P15428; purified HPGD, NADH fluorescence kinetic, PGE2 substrate; Potency, µM, usual class: inhibitors; 150,000 tested, 4.3% active
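NADH formation kinetics: reaction with 30 uM PGE2 and 1 mM NAD+ (final), 20 nM enzyme, Tris-HCl pH 8 with Tween 20, after 15 min compound preincubation at room temperature. Fluorescence change, last versus first of five reads.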
IMPase Li cell: membrane-permeable IMPase blocker, potentiated with lithium; AID 1457; Potency, µM (top dose mostly 59.4 µM), usual class: inhibitors; CHO-M1 cells, IP1 TR-FRET (IP-One), carbachol + lithium; 210,000 tested, 0.35% active; active = well fitted curve in the direction sought with a large enough effect; inconclusive = small, poorly fitted or top-dose-only effect, or another doubt; inactive = no such curve, though single readings can be large; an effect the other way counts as inactive or inconclusive;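 also: IP1 builds up when IMPase is blocked and the TR-FRET signal falls; nearly all actives have a fitted effect of over 50% in size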
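Test compounds were applied to CHO-M1 cells previously cultured for 16–30 h at 2000 per well. A small lithium amount accompanied them; after 30 min at 37C, IP1 was quantified by TR-FRET.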
PNC assembly inh: inhibitors of perinucleolar compartment assembly; PC3M PTB-GFP, PNC prevalence imaging, 16 h; stronger effect = lower value; activity change (PNC), negative = inhibition, % at 10 µM; 140,000 tested, 3.1% active;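 active = readout at or below -70, meaning at least 70% loss of cells showing the perinucleolar compartment, a nuclear body marking cancer cells; inconclusive = readout between -30 and a set limit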
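Read-out is percentage of cells bearing a perinucleolar compartment, from automated 20x imaging of fixed, Hoechst-stained PC3M PTB-GFP cells. Cells were seeded 4 h, then exposed 16 h to compound (23 nl of library stock) in duplicate plates.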
IMPase cell inh: IMPase inhibition in cells | P97697 | CHO-M1 cells, IP1 accumulation, HTRF TR-FRET ratio | inhibition (IP1 accumulation), % at 46.1 µM | 120,000 tested, under 10 active | AID 901; active = well fitted curve in the direction sought with a large enough effect in the signal ratio, not every such curve was filed as active; inconclusive = small, poorly fitted or top-dose-only effect, or a change in a side signal; inactive = no such curve, though single readings can be large or run the other way; the % refers to the signal ratio;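 also: cells stimulated with carbachol in lithium chloride buffer; higher means more IMPase inhibition seen as more IP1 and lower FRET ratio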
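CHO-M1 cells (CHO stably expressing M1 receptor), compound up to 46 uM final, stimulated with carbachol (50 uM as added) in buffer with 50mM LiCl, pH 7.4, 30 min at 37C. Cytosolic IP1 read by TR-FRET; AC50 from Hill fits.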
ALDH1A1 block: ALDH1A1 (human) enzyme inhibition | P00352 | Purified ALDH1A1, NADH fluorescence, propionaldehyde substrate | Potency, µM (titrated, usually from 75.3 µM), usual class: inhibitors | 220,000 tested, 7.3% active | AID 1030
Target sequence (P00352 whole entry, looked up): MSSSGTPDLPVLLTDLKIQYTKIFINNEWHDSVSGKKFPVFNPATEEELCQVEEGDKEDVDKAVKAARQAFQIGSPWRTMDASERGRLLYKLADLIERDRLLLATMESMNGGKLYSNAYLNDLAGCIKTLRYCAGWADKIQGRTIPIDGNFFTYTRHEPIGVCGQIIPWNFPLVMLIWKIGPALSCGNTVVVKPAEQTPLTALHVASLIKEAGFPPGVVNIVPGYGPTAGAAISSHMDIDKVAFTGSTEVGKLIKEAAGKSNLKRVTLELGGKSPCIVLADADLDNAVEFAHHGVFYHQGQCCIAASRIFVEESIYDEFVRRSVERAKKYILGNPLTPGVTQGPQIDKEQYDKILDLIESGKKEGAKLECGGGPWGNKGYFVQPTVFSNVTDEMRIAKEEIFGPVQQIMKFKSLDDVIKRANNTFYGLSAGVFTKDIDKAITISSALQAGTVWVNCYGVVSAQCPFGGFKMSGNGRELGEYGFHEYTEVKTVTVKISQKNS
Large screens that a line does not name were inactive. Hits are enriched below; roughly 11% of the tested compounds scored in any of these assays. Unless noted, calls follow the shape of the dose curve; as a rule, active = well fitted inhibition curve with a large enough effect (not every such curve was filed as active); inconclusive = small, poorly fitted or top-dose-only effect, or another doubt; inactive = no such curve, though single readings can be large or run the other way.

COc1ccc(NC(=O)c2cc3nc(-c4ccc(Cl)c(Cl)c4)cc(C(F)(F)F)n3n2)c(OC)c1	none (no result: ALOX12 inhib, HPGD block, IMPase Li cell, PNC assembly inh, ALDH1A1 block)
Cc1ccccc1NC(=S)NCCc1ccccc1	ALOX12 inhib inconclusive, HPGD block 25µM, PNC assembly inh inconclusive, ALDH1A1 block inconclusive (no result: IMPase cell inh)
C#CCN1C(=O)C(O)(CC(=O)c2ccc(OC)c(OC)c2)c2cc(Br)ccc21 (centres undefined)	none (no result: ALOX12 inhib, HPGD block, IMPase Li cell, PNC assembly inh, ALDH1A1 block)
COc1ccc(Oc2ccc(NC(=O)c3ccccc3C)cc2)cc1	none (no result: ALOX12 inhib, HPGD block, PNC assembly inh, IMPase cell inh)
CCOC(=O)c1ccc(N=c2sc(C(=O)OC)cc(=O)n2CCCN2CCOCC2)cc1	none
COc1ccc2cc(C(c3nnnn3C3CCCC3)N3CCc4ccccc4C3)c(=O)[nH]c2c1 (centres undefined)	HPGD block inconclusive, ALDH1A1 block 18µM
c1ccc2c(NCCN3CCOCC3)nc(-c3ccoc3)nc2c1	none (no result: ALOX12 inhib, HPGD block, PNC assembly inh, IMPase cell inh)
Cn1c(=O)c(-c2ccccc2)nc2cnc(OCc3ccccc3)nc21	ALDH1A1 block inconclusive (no result: ALOX12 inhib, HPGD block, PNC assembly inh, IMPase cell inh)
O=C(NC1CCCC1)C(c1cccs1)N(Cc1ccco1)C(=O)c1csnn1 (centres undefined)	PNC assembly inh inconclusive, ALDH1A1 block inconclusive
Cn1c(=O)cc(SCC(=O)NCC2CCCO2)c2ccc(Cl)cc21 (centres undefined)	HPGD block 14.1µM, IMPase Li cell inconclusive
O=C(OCC(=O)N1CCN(C(=O)c2ccco2)CC1)c1sc2cc(F)ccc2c1Cl	ALDH1A1 block 28µM
COC(=O)C1NN=C(C(=O)c2ccc(Cl)cc2)C1c1ccc(OC)cc1 (centres undefined)	ALDH1A1 block 25µM (no result: IMPase cell inh)
CCOC(=O)c1sc(NC(=O)C2CCCO2)c(C(=O)OCC)c1C (centres undefined)	HPGD block inconclusive, ALDH1A1 block 8.9µM
Cc1cc(C)c2c(CC(=O)O)coc2c1	HPGD block 20µM
Cc1cccc(CC2CC(=O)N(c3ccccc3)C2=O)c1 (centres undefined)	ALDH1A1 block inconclusive
Cc1ccc(CCNC(=O)C2CCN(C(=O)c3sccc3-n3cccc3)CC2)cc1	ALDH1A1 block 1µM
Cc1snc(SCC(=O)c2ccc(Cl)cc2)c1C#N	HPGD block inconclusive, ALDH1A1 block 20µM
CC(=O)N1CCc2cc(C(=O)CN3CCC(C)CC3)ccc21	HPGD block inconclusive, ALDH1A1 block 20µM
COCCn1c(=O)c(CCc2ccccc2)nc2cnc(Oc3cccc(Cl)c3)nc21	ALDH1A1 block 14µM (no result: PNC assembly inh, IMPase cell inh)
CC(C)(C)C(=O)CNS(=O)(=O)c1ccc(S(=O)(=O)NC2CCCC2)cc1	PNC assembly inh -82.4, ALDH1A1 block inconclusive
CC(=O)N1CCc2cc(C(=O)CN3CCN(C(=O)c4ccco4)CC3)ccc21	PNC assembly inh inconclusive, ALDH1A1 block 11.2µM
CCOC(=O)CNC(=O)CSc1ncnc2c1cnn2-c1ccc(OC)cc1	HPGD block inconclusive
Cc1cc(C)c2c(-n3cccc3)c(C(=O)NNS(=O)(=O)c3ccccc3)sc2n1	ALDH1A1 block 4.47µM
O=C(Cc1ccc(F)cc1)N1CCN=C1SCc1ccc([N+](=O)[O-])cc1	none
O=S(=O)(NC1CCCC1)c1ccc(S(=O)(=O)NC2CCCC2)cc1	PNC assembly inh inconclusive
CCNc1ncc2nc(-c3cc(F)cc(F)c3)c(=O)n(CCC#N)c2n1	ALDH1A1 block inconclusive (no result: ALOX12 inhib, HPGD block, PNC assembly inh, IMPase cell inh)
COC(=O)c1ccccc1SC1CC(=O)N(c2ccccc2)C1=O (centres undefined)	HPGD block 14µM, PNC assembly inh inconclusive, ALDH1A1 block inconclusive (no result: IMPase cell inh)
O=C(CSc1nc2ccccc2s1)NNC(=S)Nc1ccccc1	HPGD block inconclusive, PNC assembly inh inconclusive, ALDH1A1 block 8.91µM (no result: IMPase cell inh)
Cc1ccccc1-n1nnnc1SCC(=O)c1c(N)n(C)c(=O)n(C)c1=O	ALDH1A1 block 0.35µM (no result: ALOX12 inhib, HPGD block, IMPase Li cell, PNC assembly inh, IMPase cell inh)
CC(C)C(CC(=O)NCc1ccco1)c1ccco1 (centres undefined)	HPGD block 14.1µM, ALDH1A1 block inconclusive
Cn1cccc1C(=O)N1CCC2(CC1)CCN(c1ccncc1)CC2	none (no result: PNC assembly inh, IMPase cell inh)
O=C(NN=C1CCCCCCC1)c1ccc(F)cc1	none (no result: ALOX12 inhib, HPGD block, PNC assembly inh, IMPase cell inh)
CC1CCc2sc(C(=O)OCC(=O)NCc3ccccc3)cc2C1 (centres undefined)	PNC assembly inh -94 (no result: HPGD block, IMPase Li cell)
O=[N+]([O-])c1ccccc1/C=N/n1c(-c2cccnc2)n[nH]c1=S	HPGD block inconclusive, ALDH1A1 block inconclusive (no result: IMPase cell inh)
C[C@@H](N=C(N)N)C(=O)O	none (no result: PNC assembly inh, IMPase cell inh)
COCCNC(=O)COc1ccc(C)cc1C	HPGD block 14µM
O=C(NC(CO)C(O)c1ccc([N+](=O)[O-])cc1)C(Cl)Cl (centres undefined)	none (no result: PNC assembly inh, IMPase cell inh)
CN1C(=O)C(O)(CC(=O)c2ccc3c(c2)OCO3)c2ccccc21 (centres undefined)	none
